# Where a name gives a salt, the structure may show the parent alone.
# Test system: hN + hpA co-culture (H1 iNGN2 human neurons + human primary astrocytes)
# Assay: presynaptic density (SYNAPSIN1 puncta per MAP2 neurite area), Z-score vs DMSO controls; higher = more presynaptic puncta (synapse-promoting)
# Conditions: 3 µM; 72 h
# 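Also: immunostained co-cultures imaged by high-content microscopy, Z-score per plate against mean and SD of 0.1% DMSO wells, compounds added on differentiation day 18, analysed day 21.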
row,SMILES,presynaptic density (Z-score)
1,NC1(Cc2ccc(Cl)cc2)CCN(c2ncnc3[nH]ccc23)CC1,-0.622
2,CCn1c(-c2nonc2N)nc2c(C#CC(C)(C)O)ncc(OC[C@H]3CCCNC3)c21,-0.664
3,CNC(=C[N+](=O)[O-])NCCSCc1ccc(CN(C)C)o1 [Ranitidine],-0.33
4,O=C(Cc1ccc(-c2ccc(OCCN3CCOCC3)cc2)cn1)NCc1ccccc1,-5.26
5,COc1cc2c(Nc3ccc(NC(=O)c4ccccc4)cc3)ncnc2cc1OCCCN1CCOCC1,-1.71
6,O=C1C(=O)N(Cc2ccc(Cl)c(Cl)c2)c2ccccc21 [1-[(3 4-Dichlorophenyl)methyl]-1H-indole-2 3-dione],-0.359
7,NCC(=O)Nc1ccc(-n2nc(C(F)(F)F)cc2-c2ccc3c(ccc4ccccc43)c2)cc1,-0.52
8,COc1cccc(-c2cc(F)ccc2C2Cc3nc(N)nc(C)c3C(=O)N2)n1 (stereo not drawn),2.18
9,COc1ccccc1Oc1c(NS(=O)(=O)c2ccc(C(C)(C)C)cc2)nc(-c2ncccn2)nc1OCCO [Bosentan Hydrate],0.531
10,NC(=O)c1cccc(-c2cccc(OC(=O)NC3CCCCC3)c2)c1,-1.17
11,CC[C@@H]1C(=O)N(C)c2cnc(Nc3ccc(C(=O)NC4CCN(C)CC4)cc3OC)nc2N1C1CCCC1,-2.32
12,C[C@@H](Oc1cc(-n2cnc3ccc(CN4CCN(C)CC4)cc32)sc1C(N)=O)c1ccccc1C(F)(F)F,-1.83
13,C=C[C@@]1(C)CC(=O)[C@]2(O)[C@@]3(C)[C@@H](O)CCC(C)(C)[C@@H]3[C@H](O)[C@H](OC(C)=O)[C@@]2(C)O1 [Forskolin],0.455
14,CCOC(=O)C1=C(C)NC(C)=C(C(=O)OC)C1c1cccc(Cl)c1Cl (stereo not drawn) [Felodipine],-1.18
15,COCCCC/C(=N\OCCN)c1ccc(C(F)(F)F)cc1 [Fluvoxamine maleate],-0.239
16,CNC(=O)c1cc(Oc2ccc(NC(=O)Nc3cc(C(C)(C)C)nn3-c3ccc4ncccc4c3)c(F)c2)ccn1 [DCC-2036 (Rebastinib)],0.594
17,CC(C)C[C@H](NC(=O)[C@H](Cc1ccccc1)NC(=O)c1cnccn1)B(O)O [Bortezomib (PS-341)],-3.27
18,Cc1ccc2nc(NC(=O)CSc3nc4c(c(=O)n3-c3ccccc3)SCC4)sc2c1,-0.234
19,CC(C)C[C@H](NC(=O)CNC(=O)c1cc(Cl)ccc1Cl)B(O)O,-3.07

row,SMILES,presynaptic density (Z-score)
1,CC(C)N(CCCNC(=O)Nc1ccc(C(C)(C)C)cc1)C[C@H]1O[C@@H](n2cc(Br)c3c(N)ncnc32)[C@H](O)[C@@H]1O,-0.407
2,O=C(O)Cc1cccc(OCCCN(Cc2cccc(C(F)(F)F)c2Cl)CC(c2ccccc2)c2ccccc2)c1,-1.54
3,CS(=O)(=O)N1CCN(Cc2cc3nc(-c4cccc5[nH]ncc45)nc(N4CCOCC4)c3s2)CC1 [GDC 0941 bismesylate],1.26
4,Cc1ccc(S(=O)(=O)NC(=O)NN2CC3CCCC3C2)cc1 (stereo not drawn),0.0878
5,Nc1nc(OCc2cc(Br)cs2)c2[nH]cnc2n1 [Lomeguatrib],-0.621
6,C/C(=C\C(=O)Nc1ccccc1C(=O)O)c1ccc2ccccc2c1,-1.34
7,CN1CCC[C@@H]1CCO[C@](C)(c1ccccc1)c1ccc(Cl)cc1 [Clemastine],-0.781
8,CCOC(=O)c1ccc(N2NC(=O)C(=Cc3ccc([N+](=O)[O-])o3)C2=O)cc1,0.0787
9,CC(C)C[C@H](NC(=O)[C@@H](NC(=O)c1cccc(-c2ccccc2)n1)[C@@H](C)O)B(O)O,-3.12
10,CS(=O)(=O)c1cccc(CNc2nc(Nc3ccc4c(c3)CCC(=O)N4)ncc2C(F)(F)F)c1,1.04
11,O=C(Nc1nc2cccc(-c3ccc(CN4CCS(=O)(=O)CC4)cc3)n2n1)C1CC1 [Filgotinib (GLPG0634)],-0.645
12,C[C@@H]1CCN(C(=O)CC#N)C[C@@H]1N(C)c1ncnc2[nH]ccc12,-0.892
13,CCc1c2c(nc3ccc(OC(=O)N4CCC(N5CCCCC5)CC4)cc13)-c1cc3c(c(=O)n1C2)COC(=O)[C@]3(O)CC [Irinotecan],-0.725
14,NS(=O)(=O)c1ccc(NC(=O)Nc2ccc(F)cc2)cc1,0.585
15,COCCOc1ccc2c(c1)ncn2-c1ccc2cccc(N3CCC(N)CC3)c2n1,-0.271
16,COc1cc2c(cc1O)CC[C@@H]1[C@@H]2CC[C@]2(C)[C@@H](O)CC[C@@H]12 [2-Methoxyestradiol (2-MeOE2)],-0.808
17,CCN(CC)CC(=O)Nc1c(C)cccc1C,0.846
18,NC(=O)c1cnc(NC2CCCCC2N)nc1Nc1cccc(-n2nccn2)c1 (stereo not drawn),-0.728
19,NS(=O)(=O)C#Cc1ccccc1 [2-Phenylethynesulfonamide],0.148

# Source: the supplement of paper PMC10121225
